This note sets out measurements from PubChem BioAssay AID1347413 (National Center for Advancing Translational Sciences (NCATS), 2020).

Structures are written as SMILES. Activity calls are given as the source filed them. The call rests on the fitted dose curve; in most records, active means well fitted curve in the direction sought with a large enough effect; inactive means no such curve, though single readings can be large or run the other way.

The nature of the test: qHTS to identify inhibitors of the type 1 interferon - major histocompatibility complex class I in skeletal muscle: tertiary screen by RT-qPCR, retest select compounds. The note with it: C25cl48 myoblasts, IFN-beta, HLA-B RT-qPCR, 24 h. The source says:
Assay Submitter (PI): Travis B. Kinder Ph.D. & James Inglese Ph.D. Assay Development and Screening Technology Laboratory (ADST) National Center for Advancing Translational Sciences (NCATS), Rockville, MD National Institute of Health (NIH), Bethesda, Maryland Idiopathic inflammatory myopathies, collectively referred to as myositis, are a group of rare autoimmune diseases characterized by skeletal muscle inflammation, weakness, and usually accompanied by systemic pathologies of the skin, lungs, or vasculature. Current immunosuppressive therapies and glucocorticoids are often not curative and are accompanied by harsh side effects, especially in children with juvenile myositis. We initiated a drug repurposing and development program to identify more targeted, less toxic therapeutics to treat myositis. Although its cause is not known, muscle from a subset of patients have an abundance of the inflammatory type 1 interferon (IFN) and a down-stream product major histocompatibility complex class I (MHC class I), which are both thought to contribute to damage and weakness. We conducted quantitative high throughput screening (qHTS) on 6,576 compounds (4,679 unique) through a series of cell-based assays to identify those that inhibit the IFN-stimulated expression of MHC class I in muscle precursor cells (myoblasts). […]
In general terms: In qHTS, concentration-response curves come from the screen itself.

`CC(C)[C@]12O[C@H]1[C@@H]1O[C@@]13[C@@]1(C)CCC4=C(COC4=O)[C@@H]1C[C@@H]1O[C@@]13C2=O`: the Potency is 654 nM (active).
